# Only a selection was taken, and the strongest signals are over-represented in it overall.
# B1: Sp8391B-bot-388-20-388 (Bacteroides ovatus) (protein)
# chain: GCQNNDENEQHYDNKLFISASNFTKEILFKAGDTNVETGLSVAIAKPEEHDIKVTMSPAPELLSTYKLAYYDETAVLLSEEHYSMPETSTTIKSGSIVSPELPIEFINTGELDIKTTYVLPVTIKSVEGIGVLQSAKTYYYVFRGASLINVVCNISRNRAYPDFKNDSKFNNLTENTMEILFKANSFPNTLNTLMGIESNYLLRIGDATIPNNQLQVATSVNNCTSADLQLESGKWYHVAVAFNKGNVKVYINGVEKLSGSTGKSSVSLGAKHTNEEDGSRCFWVGYSYKDDRYFDGVVSEVRIWNRALTAEEIQATNHFYTIEPESEGLIAYWKFDEGSGTVAKDYSVSGYDLTIEKEPKWESVSLPQ
# Tests used:
# Assay in all cases: glycan array binding signal (z-score within array); higher = stronger binding
# Conditions in all cases: glycan notation: IUPAC condensed, linker removed
# [1] = molecular target: Gal(b1-4)GlcNAc(b1-3)[GlcNAc(b1-6)]Gal(b1-4)GlcNAc
# Procedure, shortened: (§1)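 Glycan array binding is given as a within-array Z-score, which can be read as non-binding when negative. The arrays, 3228 of them, came from the Consortium for Functional Glycomics database and were retained only where the protein sequence was available. Z-scores were averaged across arrays of the same protein sequence at different concentrations or buffers and across linkers.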
# [2] = molecular target: Gal(b1-4)GlcNAc(b1-6)Gal(b1-4)GlcNAc
# Procedure, shortened: as §1
# [3] = molecular target: Gal(b1-4)GlcNAc6P
# Procedure, shortened: as §1
# [4] = molecular target: GalNAc4S6S(b1-4)GlcNAc
# Procedure, shortened: as §1
# [5] = molecular target: Glc(a1-4)Glc(a1-4)Glc(a1-4)Glc
# Procedure, shortened: as §1
# [6] = molecular target: GlcNAc(b1-2)Man(a1-3)[GlcNAc(b1-4)][GlcNAc(b1-2)Man(a1-6)]Man(b1-4)GlcNAc(b1-4)GlcNAc
# Procedure, shortened: as §1
# [7] = molecular target: GlcNAc(b1-3)Gal(b1-4)GlcNAc(b1-3)Gal(b1-4)GlcNAc(b1-3)Gal(b1-4)GlcNAc(b1-2)Man(a1-3)[GlcNAc(b1-3)Gal(b1-4)GlcNAc(b1-3)Gal(b1-4)GlcNAc(b1-3)Gal(b1-4)GlcNAc(b1-2)Man(a1-6)]Man(b1-4)GlcNAc(b1-4)[Fuc(a1-6)]GlcNAc
# Procedure, shortened: as §1
# [8] = molecular target: GlcNAc(b1-3)Man
# Procedure, shortened: as §1
# [9] = molecular target: GlcNAc(b1-4)GlcNAc(b1-4)GlcNAc
# Procedure, shortened: as §1
# [10] = molecular target: Kdn(a2-3)Gal(b1-4)[Fuc(a1-3)]GlcNAc
# Procedure, shortened: as §1
# [11] = molecular target: MurNAc(b1-4)GlcNAc
# Procedure, shortened: as §1
# [12] = molecular target: Neu5Ac(a2-3)Gal(b1-3)GlcNAc
# Procedure, shortened: as §1
# [13] = molecular target: Neu5Ac(a2-3)Gal(b1-3)GlcNAc(b1-2)Man(a1-3)[GlcNAc(b1-4)][Neu5Ac(a2-3)Gal(b1-3)GlcNAc(b1-2)Man(a1-6)]Man(b1-4)GlcNAc(b1-4)GlcNAc
# Procedure, shortened: as §1
# [14] = molecular target: Neu5Ac(a2-3)Gal(b1-4)GlcNAc(b1-2)Man(a1-3)[Neu5Ac(a2-3)Gal(b1-4)GlcNAc(b1-2)Man(a1-6)]Man(b1-4)GlcNAc(b1-4)GlcNAc
# Procedure, shortened: as §1
# [15] = molecular target: Neu5Ac(a2-3)Gal(b1-4)GlcNAc(b1-2)[Neu5Ac(a2-3)Gal(b1-4)GlcNAc(b1-6)]Man(a1-6)[Neu5Ac(a2-3)Gal(b1-4)GlcNAc(b1-2)Man(a1-3)]Man(b1-4)GlcNAc(b1-4)GlcNAc
# Procedure, shortened: as §1
# [16] = molecular target: Neu5Ac(a2-3)Gal(b1-4)GlcNAc(b1-3)GalNAc
# Procedure, shortened: as §1
# [17] = molecular target: Neu5Ac(a2-3)Gal6S(b1-4)GlcNAc
# Procedure, shortened: as §1
# [18] = molecular target: Neu5Ac(a2-3)[GalNAc(b1-4)]Gal(b1-4)Glc
# Procedure, shortened: as §1
# [19] = molecular target: Neu5Ac(a2-6)Gal(b1-3)GlcNAc(b1-3)[Gal(b1-4)GlcNAc(b1-6)]Gal(b1-4)Glc
# Procedure, shortened: as §1
# [20] = molecular target: Neu5Ac(a2-6)Gal(b1-4)GlcNAc
# Procedure, shortened: as §1
# [21] = molecular target: Neu5Ac(a2-6)Gal(b1-4)GlcNAc(b1-2)Man(a1-6)[Man(a1-3)]Man(b1-4)GlcNAc(b1-4)GlcNAc
# Procedure, shortened: as §1
# [22] = molecular target: Neu5Ac(a2-6)Gal(b1-4)GlcNAc(b1-2)[Neu5Ac(a2-6)Gal(b1-4)GlcNAc(b1-4)]Man(a1-3)[GlcNAc(b1-4)][Neu5Ac(a2-6)Gal(b1-4)GlcNAc(b1-2)[Neu5Ac(a2-6)Gal(b1-4)GlcNAc(b1-6)]Man(a1-6)]Man(b1-4)GlcNAc(b1-4)GlcNAc
# Procedure, shortened: as §1
# [23] = molecular target: Neu5Ac(a2-6)Gal(b1-4)GlcNAc(b1-6)[Gal(b1-3)]GalNAc
# Procedure, shortened: as §1
# [24] = molecular target: Neu5Ac(a2-6)GalNAc(b1-4)GlcNAc6S
# Procedure, shortened: as §1
# [25] = molecular target: Neu5Ac(a2-8)Neu5Ac(a2-3)[GalNAc(b1-4)]Gal(b1-4)Glc
# Procedure, shortened: as §1
# [26] = molecular target: Neu5Ac(a2-8)Neu5Ac(a2-8)Neu5Ac(a2-3)Gal(b1-4)Glc
# Procedure, shortened: as §1
# [27] = molecular target: Neu5Ac9Ac(a2-6)Gal(b1-4)GlcNAc
# Procedure, shortened: as §1
# [28] = molecular target: Neu5Gc(a2-8)Neu5Gc(a2-3)Gal(b1-4)GlcNAc(b1-3)Gal(b1-4)GlcNAc
# Procedure, shortened: as §1
binder,measurement,setting,value
B1,glycan array binding signal (z-score),[1],0.193
same,glycan array binding signal (z-score),[2],0.486
same,glycan array binding signal (z-score),[3],0.015
same,glycan array binding signal (z-score),[4],-0.043
same,glycan array binding signal (z-score),[5],-0.549
same,glycan array binding signal (z-score),[6],-0.101
same,glycan array binding signal (z-score),[7],2.65
same,glycan array binding signal (z-score),[8],0.083
same,glycan array binding signal (z-score),[9],-0.077
same,glycan array binding signal (z-score),[10],1.91
same,glycan array binding signal (z-score),[11],-0.265
same,glycan array binding signal (z-score),[12],-0.213
same,glycan array binding signal (z-score),[13],-0.652
same,glycan array binding signal (z-score),[14],-0.533
same,glycan array binding signal (z-score),[15],0.918
same,glycan array binding signal (z-score),[16],-0.435
same,glycan array binding signal (z-score),[17],-0.501
same,glycan array binding signal (z-score),[18],0.131
same,glycan array binding signal (z-score),[19],6.14
same,glycan array binding signal (z-score),[20],-0.355
same,glycan array binding signal (z-score),[21],0.075
same,glycan array binding signal (z-score),[22],2.53
same,glycan array binding signal (z-score),[23],-0.211
same,glycan array binding signal (z-score),[24],-0.019
same,glycan array binding signal (z-score),[25],0.19
same,glycan array binding signal (z-score),[26],0.117
same,glycan array binding signal (z-score),[27],-0.27
same,glycan array binding signal (z-score),[28],-1.02
